Source: PubChem BioAssay
A selection: hits, their analogues and other compounds. The true share with any hit is near 1.4%.
RXFP1 agonist = agonists of human relaxin receptor RXFP1. Q9HBX9. HEK293T-RXFP1 cAMP TR-FRET, 30 min; response scale: percent of porcine relaxin response, buffer zero. Potency, µM (top dose mostly 57.5 µM), for inactives: at the highest dose activation, usual class: activators. 370,000 tested, 0.3% active. AID 2676; further: potency means the concentration at half of the fitted maximal effect; on the % scale 0 is the no-effect control and ±100 the full control effect; nearly all actives have a fitted effect of over 60% in size
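Agonist response is measured as cAMP accumulation in an RXFP1-transfected HEK293T line under PDE4 inhibition. Values are scaled between buffer-only and 29 nM porcine relaxin, and EC50s come from standard Hill equation fits.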
RXFP1 antagonist = RXFP1 (human) relaxin receptor antagonism; Q9HBX9; HEK293-RXFP1, relaxin-stimulated cAMP HTRF, 30 min; hits give low values; activity change, negative = inhibition, % at 57.5 µM; 350,000 tested, 0.59% active;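 active means activity change of -60% or lower, but not beyond a set lower limit; inconclusive means change between -60% and -40%, or beyond the set limit; inactive means change above -40%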; further: on the % scale 0 is the no-effect control and ±100 the full control effect
KCNH2 3.1 block = blocks the human KCNH2 3.1 channel isoform | AID 720553 | U2OS KCNH2 3.1, thallium flux FluxOr; hits give low values | activity change, % (tested at about 1.8 µM) | 340,000 tested, 0.95% active;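 active means maximum activity change below -70%; inconclusive means maximum activity change from -70% to -50%; inactive means maximum activity change above -50%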;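 further: thallium influx rate constant from kinetic fluorescence after stimulation buffer; on the % scale 0 is the no-effect control and ±100 the full control effect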
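Steps: virus added to U2OS suspension (4 h, RT, dark); medium with 10% FBS added, cells plated, 37 C overnight; FluxOr/Red40 loading buffer 45 min RT; stimulation buffer, 2 min kinetic read; rate constant normalized.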
KCNH2 WT inh = inhibitors of human wildtype KCNH2 potassium channel. Q12809. U2OS, BacMam KCNH2, thallium flux FluxOr; hits give low values. activity change, % at 1.84 µM. 340,000 tested, 0.37% active;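 active means maximum activity change below -70%; inconclusive means maximum activity change between -70% and -50%; inactive means maximum activity change above -50%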; further: on the % scale 0 is the no-effect control and ±100 the full control effect
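U2OS cells were transduced with wild-type KCNH2 virus (2.03 x 10^8 / mL) for 4 h at room temperature, then cultured overnight at 37 C. Thallium flux was read with FluxOr dye. Rate constants were normalized to DMSO controls.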
GRP78 ERSR act = ER stress response induction in glioma. U87-MG GRP78 promoter luciferase reporter, 16 h. Potency, µM, for the others: top-dose activation, usual class: activators. 420,000 tested, 0.02% active. AID 602332; further: potency means the concentration at half of the fitted maximal effect; series mostly up to about 76 µM; % of control where 0% means no effect; nearly all actives have a fitted effect of over 35% in size
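Stably transfected U87-MG human glioma cells carrying a GRP78-based luminescent sensor were seeded at 1000 cells/well, pin-dosed with compounds and incubated 16 h. Luciferase reagent was then added, and end-point luminescence was read after 10 min at room temperature.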
PTHR1 agonist = agonists of human PTHR1 parathyroid hormone receptor | HEK293 GP2 PTHR1 cells, GloSensor cAMP luminescence, 1 h | Potency, µM (titrated, usually from 115 µM), for inactives: at the top dose activation, actives largely listed as activators | 410,000 tested, 0.075% active | AID 743266; further: potency means the concentration at half of the fitted maximal effect; nearly all actives have a fitted effect of over 55% in size
Target sequence (Q03431 whole entry, looked up): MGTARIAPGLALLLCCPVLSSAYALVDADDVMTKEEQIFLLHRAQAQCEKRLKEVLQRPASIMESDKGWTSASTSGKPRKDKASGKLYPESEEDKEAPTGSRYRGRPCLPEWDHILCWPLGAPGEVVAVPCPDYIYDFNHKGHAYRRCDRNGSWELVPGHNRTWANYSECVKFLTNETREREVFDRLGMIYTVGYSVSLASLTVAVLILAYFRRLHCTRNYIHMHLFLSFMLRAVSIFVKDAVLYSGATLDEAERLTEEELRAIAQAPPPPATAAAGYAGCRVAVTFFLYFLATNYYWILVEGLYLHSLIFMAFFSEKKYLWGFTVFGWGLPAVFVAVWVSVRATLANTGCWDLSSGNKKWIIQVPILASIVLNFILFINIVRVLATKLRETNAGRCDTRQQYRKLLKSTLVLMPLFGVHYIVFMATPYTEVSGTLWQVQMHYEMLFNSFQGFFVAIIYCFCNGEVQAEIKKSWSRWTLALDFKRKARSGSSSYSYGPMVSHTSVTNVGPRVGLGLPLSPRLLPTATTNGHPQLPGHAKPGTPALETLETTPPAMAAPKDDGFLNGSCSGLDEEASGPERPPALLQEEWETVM
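HEK-293-derived GP2 cells expressing PTHR1 and a GloSensor cAMP reporter, 3,000/well, plated overnight, given luciferin plus IBMX (each 0.5 mM as added) for 1 h at 37 °C, then compound for 1 h at 37 °C. Luminescence was read after 15 min at room temperature.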
Starred values were filed as active, the others as inactive; [ ] = remark or other dose. Unless noted, the call rests on the fitted dose curve; in most records, active means well fitted curve in the direction sought with a large enough effect; inconclusive means small, poorly fitted or top-dose-only effect, or another doubt; inactive means no such curve, though single readings can be large; an effect the other way counts as inactive or inconclusive.

O=C(O)C1C2C=CC(C2)C1C(=O)Nc1ccc2c(c1)OCCO2 (stereo unspecified) was read as RXFP1 agonist 0%, RXFP1 antagonist 0, KCNH2 3.1 block -4, KCNH2 WT inh 3, GRP78 ERSR act -15% and PTHR1 agonist inactive.
CC1=C(C(=O)OC2CCCCC2)C(c2ccc(N(C)C)cc2)NC(=O)N1 (stereo unspecified) was read as RXFP1 agonist -3%, RXFP1 antagonist 1, KCNH2 3.1 block 2, KCNH2 WT inh 4, GRP78 ERSR act -1% and PTHR1 agonist -1%.
Screening Cn1c([N+](=O)[O-])cnc1N1CCN(c2nncs2)C1=O returned RXFP1 agonist 16µM*, RXFP1 antagonist 13, KCNH2 3.1 block 11, KCNH2 WT inh 7, GRP78 ERSR act -3% and PTHR1 agonist 6%.
`Cc1ccc2nc(Cl)c(C3CC(c4ccco4)=NN3S(C)(=O)=O)cc2c1` (stereo unspecified) gave RXFP1 agonist 9%, RXFP1 antagonist -16, KCNH2 3.1 block -4, KCNH2 WT inh 19, GRP78 ERSR act 0% and PTHR1 agonist -12%.
Screening CCOC(=O)c1c(-c2ccccc2)csc1NC(=O)CCN1C(=O)c2ccccc2C1=O returned RXFP1 agonist -1%, RXFP1 antagonist -9, KCNH2 3.1 block 0, KCNH2 WT inh -4, GRP78 ERSR act -3% and PTHR1 agonist inactive.
For CC(=O)Nc1ccc(S(=O)(=O)NCC(=O)N2CCN(S(=O)(=O)c3cccs3)CC2)cc1 the results were RXFP1 agonist -2%, RXFP1 antagonist 5, KCNH2 3.1 block -101*, KCNH2 WT inh 2, GRP78 ERSR act 0% and PTHR1 agonist -7%.
Screening CCCNC(=O)C(Cc1ccccc1C)NC(=O)c1ccc(C#N)cc1 (stereo unspecified) returned RXFP1 agonist 1%, KCNH2 3.1 block -10, KCNH2 WT inh -9, GRP78 ERSR act -2% and PTHR1 agonist -23%.
`O=C(Nc1ccc(N2CCN(C(=O)c3ccc(Cl)cc3)CC2)cc1)c1cccs1` gave RXFP1 agonist 0%, RXFP1 antagonist -1, KCNH2 3.1 block -74*, KCNH2 WT inh 24, GRP78 ERSR act -2% and PTHR1 agonist -45%.
CCOC(=O)C1CCCN(Cc2nc(N)nc(Nc3ccc(Cl)cc3)n2)C1 (stereo unspecified) was read as RXFP1 agonist 3%, RXFP1 antagonist -4, KCNH2 3.1 block inconclusive, KCNH2 WT inh -9, GRP78 ERSR act -5% and PTHR1 agonist -17%.
For COCCNC(=O)c1ccc(N2CC3CC(C2)c2cccc(=O)n2C3)c(NC(=O)c2ccc(F)cc2)c1 (stereo unspecified) the results were RXFP1 agonist -2%, RXFP1 antagonist 8, KCNH2 3.1 block 11, KCNH2 WT inh 2, GRP78 ERSR act -5% and PTHR1 agonist -5%.
`CC(C)C(=O)NC(=S)Nc1ccccc1N1CCN(C(=O)c2ccc(Cl)cc2)CC1` gave RXFP1 agonist 0%, RXFP1 antagonist -14, KCNH2 3.1 block -5, KCNH2 WT inh 1, GRP78 ERSR act 0% and PTHR1 agonist -21%.
Cc1ccc(C(=O)N2CCN(c3ccc(NC(=O)COc4ccccc4C)cc3)CC2)cc1 was read as RXFP1 agonist -1%, RXFP1 antagonist -7, KCNH2 3.1 block -95*, KCNH2 WT inh -134*, GRP78 ERSR act -5% and PTHR1 agonist -31%.
Cc1cccc(N2CCN(C(=S)Nc3ccc4nc(N5CCOCC5)cc(C)c4c3)CC2C)c1 (stereo unspecified) was read as RXFP1 agonist 7%, RXFP1 antagonist -6, KCNH2 3.1 block -76*, KCNH2 WT inh -15, GRP78 ERSR act -2% and PTHR1 agonist inactive.
CCc1ccc(CN2CCC(n3nccc3NC(=O)c3ccccc3Cl)CC2)cc1 was read as RXFP1 agonist 1%, RXFP1 antagonist -13, KCNH2 3.1 block -103*, KCNH2 WT inh -97*, GRP78 ERSR act -5% and PTHR1 agonist inactive.
`CN(CC(=O)Nc1ccc(F)cc1)C(=O)c1cc2c(s1)CCCCC2` gave RXFP1 agonist 2%, RXFP1 antagonist -11, KCNH2 3.1 block -1, KCNH2 WT inh 2, GRP78 ERSR act -1% and PTHR1 agonist -18%.
Screening COc1cc(NC(=O)C(=O)NCCN(C)C)c(OC)cc1Cl returned RXFP1 agonist 11%, RXFP1 antagonist -69*, KCNH2 3.1 block -2, KCNH2 WT inh 17, GRP78 ERSR act -4% and PTHR1 agonist inactive.
